Results published in PubChem BioAssay (NCI).
This is part of a sample that, as a whole, favours compounds with a hit. Of some 79,000 tested, about 15% had one in any assay. Calls of active or inactive are those of the source. Rule as the data show it: active = growth inhibition above about 70%; inactive = the rest.

Key:
[1] = NCI Yeast Anticancer Drug Screen. Data for the rad52 strain (AID 147);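 also: 0% = growth of vehicle-treated control cultures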; conditions: S. cerevisiae rad52 mutant growth inhibition, active compounds read high
Procedure, shortened: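 Read-out: growth inhibition versus vehicle-treated controls. Cells were a DNA repair-deficient yeast strain treated with compounds.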

[2] = NCI Yeast Anticancer Drug Screen. Data for the rad50EPP+ strain (AID 151);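 also: 0% = growth of vehicle-treated control cultures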; conditions: S. cerevisiae rad50 mutant strain, active compounds read high
Procedure, shortened: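 Growth inhibition read against vehicle controls in rad50EPP+ yeast, a strain altered in DNA damage repair, after compound exposure.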

[3] = NCI Yeast Anticancer Drug Screen. Data for the mgt1 strain (AID 153); conditions: S. cerevisiae mgt1 mutant growth inhibition, active compounds read high
Procedure, shortened: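 mgt1 yeast grown with test compound; read-out is growth inhibition versus vehicle-treated cultures.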

[4] = NCI Yeast Anticancer Drug Screen. Data for the rad50 strain (AID 155);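 also: 0% = growth of vehicle-only cultures of the same strain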; conditions: S. cerevisiae rad50 strain growth inhibition, active compounds read high
Procedure, shortened: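 Compounds were tested on a yeast strain with an engineered DNA damage repair alteration; the reported value is growth inhibition normalised to vehicle treatment.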

[5] = NCI Yeast Anticancer Drug Screen. Data for the mec2-1 strain (AID 157); conditions: S. cerevisiae mec2-1 strain, active compounds read high
Procedure, shortened: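 Yeast mec2-1 mutant treated with compound. Readout: growth inhibition vs vehicle controls.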

[6] = NCI Yeast Anticancer Drug Screen. Data for the sgs1 mgt1 strain (AID 161);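 also: 0% = growth of cultures given vehicle only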; conditions: S. cerevisiae sgs1 mgt1 strain, active compounds read high
Procedure, shortened: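 Inhibition of yeast growth, normalised to vehicle-treated controls, is reported for a strain bearing genetic alterations in DNA damage repair.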

[7] = NCI Yeast Anticancer Drug Screen. Data for the CLN2oe strain (AID 163);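 also: 0% = growth of vehicle-only control cultures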; conditions: S. cerevisiae CLN2oe strain, active compounds read high
Procedure, shortened: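 Read-out: yeast growth inhibition, expressed relative to vehicle-only controls. The strain bears an engineered cell-cycle alteration.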

[8] = NCI Yeast Anticancer Drug Screen. Data for the cln2 rad14 strain (AID 165);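 also: 0% = growth equal to vehicle treated cultures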; conditions: S. cerevisiae cln2 rad14 strain, active compounds read high
Procedure, shortened: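 cln2 rad14 yeast strain; compound exposure; growth inhibition read vs vehicle controls.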

[9] = NCI Yeast Anticancer Drug Screen. Data for the bub3 strain (AID 167); conditions: S. cerevisiae bub3 mutant strain, active compounds read high
Procedure, shortened: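 Growth of a checkpoint-deficient yeast mutant is measured after compound exposure. Values represent inhibition relative to vehicle.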

[10] = NCI Yeast Anticancer Drug Screen. Data for the wt2 strain (AID 169);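 also: 0% = growth of vehicle-treated yeast cultures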; conditions: S. cerevisiae wt2 strain growth inhibition, active compounds read high
Procedure, shortened: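 Read-out: growth inhibition versus vehicle-treated control cultures after compound exposure of the yeast strain.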

[11] = NCI Yeast Anticancer Drug Screen. Data for the mlh1 strain (AID 171);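 also: 0% = growth of vehicle-treated control cultures of the same strain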; conditions: S. cerevisiae mlh1 strain growth inhibition, active compounds read high
Procedure, shortened: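 Read-out: growth inhibition versus vehicle controls. Strain: engineered yeast with a defined DNA repair or cell cycle defect, compound-treated.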

[12] = NCI Yeast Anticancer Drug Screen. Data for the sgs1 strain (AID 173);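 also: 0% = growth of vehicle-only control cultures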; conditions: S. cerevisiae sgs1 mutant, active compounds read high
Procedure, shortened: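 Read-out: yeast growth inhibition relative to vehicle controls, following compound exposure of a strain with a defined DNA repair/cell cycle alteration.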

[13] = NCI Yeast Anticancer Drug Screen. Data for the mlh1 rad18 strain (AID 175); conditions: S. cerevisiae mlh1 rad18 strain growth inhibition, active compounds read high
Procedure, shortened: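 Yeast w/ defined DNA-repair lesions; compound exposure; growth vs vehicle controls → % inhibition.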

[14] = NCI Yeast Anticancer Drug Screen. Data for the rad18 strain (AID 177); conditions: S. cerevisiae rad18 mutant growth inhibition, active compounds read high
Procedure, shortened: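 Readout: growth inhibition vs vehicle controls. Cells: genetically altered yeast strain, DNA repair defect.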

[15] = at 5.0 µM (retest, dose inferred, filed as 0.5)
[16] = at 50.0 µM (retest, dose inferred, filed as 5.0)

Measured: growth inhibition

O=[N+]([O-])c1oc2ccc3ccccc3c2c1CCO
active: [1]; at 1.2 µM 89% | [1]; at 3.7 µM 94% | [1]; at 11.0 µM 97% | [1]; at 33.0 µM 98% | [1]; at 100.0 µM 98% | [2]; at 3.7 µM 84% | [2]; at 11.0 µM 95% | [2]; at 33.0 µM 97% | [2]; at 100.0 µM 98% | [3]; at 11.0 µM 85% | [3]; at 33.0 µM 98% | [3]; at 100.0 µM 99% | [4]; at 1.2 µM 83% | [4]; at 3.7 µM 90% | [4]; [15] 89% | [4]; at 11.0 µM 96% | [4]; at 33.0 µM 98% | [4]; [16] 99% | [4]; at 50.0 µM 99% | [4]; at 100.0 µM 98% | [5]; at 1.2 µM 79% | [5]; at 3.7 µM 92% | [5]; [15] 97% | [5]; at 11.0 µM 98% | [5]; at 33.0 µM 99% | [5]; [16] 99% | [5]; at 50.0 µM 98.2% | [5]; at 100.0 µM 99% | [6]; [15] 92% | [6]; [16] 98% | [6]; at 50.0 µM 99.3% | [7]; at 11.0 µM 87% | [7]; at 33.0 µM 97% | [7]; at 100.0 µM 99% | [8]; [15] 98% | [8]; [16] 99% | [8]; at 50.0 µM 98.5% | [9]; at 11.0 µM 78% | [9]; at 33.0 µM 98% | [9]; [16] 99% | [9]; at 50.0 µM 97.8% | [9]; at 100.0 µM 99% | [10]; at 11.0 µM 80% | [10]; at 33.0 µM 97% | [10]; at 100.0 µM 99% | [11]; at 11.0 µM 88% | [11]; at 33.0 µM 98% | [11]; at 100.0 µM 99% | [12]; at 1.2 µM 82% | [12]; at 3.7 µM 88% | [12]; at 11.0 µM 95% | [12]; at 33.0 µM 98% | [12]; at 100.0 µM 99% | [13]; [15] 95% | [13]; [16] 99% | [13]; at 50.0 µM 96.7% | [14]; at 1.2 µM 97% | [14]; at 3.7 µM 96% | [14]; at 11.0 µM 97% | [14]; at 33.0 µM 98% | [14]; at 100.0 µM 99%
inactive: [2]; at 1.2 µM 63% | [3]; at 1.2 µM 7% | [3]; at 3.7 µM 27% | [7]; at 1.2 µM 29% | [7]; at 3.7 µM 66% | [9]; at 1.2 µM -17% | [9]; at 3.7 µM -3% | [9]; [15] 14% | [10]; at 1.2 µM 5% | [10]; at 3.7 µM 19% | [11]; at 1.2 µM 10% | [11]; at 3.7 µM 44%
